Bioassay records: PubChem, The Scripps Research Institute Molecular Screening Center
GPR151 ag: human GPR151 activation; Q8TDV0; PathHunter beta-arrestin GPR151 cells, luminescence; activation, % at 11.2 µM; hit rate 1% among 650,000; AID 1508602; in the data active = activation above about 4.9%;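 also: 0% = median of compound wells and 100% = cells with positive control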
MITF inh: inhibitors of human MITF; O75030; inhibition, % at 2.6 µM; hit rate 0.91% among 650,000; AlphaScreen MITF homodimerization, bead proximity signal; AID 1259374; in the data active = inhibition above about 50%;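 also: 0% = vehicle wells with protein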
TEAD-YAP inh: TEAD-YAP interaction inhibition. HEK-TIYL cells, TEAD-Gal4/YAP UAS-luciferase luminescence. inhibition, % at 9.12 µM. hit rate 1.4% among 640,000; in the data active = inhibition above about 32%;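 also: 0% = median of test compound wells and 100% = reference inhibitor wells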
FBW7 act: human FBW7 E3 ligase activation, primary screen; Q969H0; AlphaScreen FBW7–phospho-cyclin E peptide binding, activator screen; normalized activity (activation), % at 26.1 µM; hit rate 0.13% among 650,000; AID 1259310; in the data active = normalized activity above about 1.9%;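 also: purified mutant Fbw7 with reduced substrate affinity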
Target sequence (Q969H0 whole entry, looked up): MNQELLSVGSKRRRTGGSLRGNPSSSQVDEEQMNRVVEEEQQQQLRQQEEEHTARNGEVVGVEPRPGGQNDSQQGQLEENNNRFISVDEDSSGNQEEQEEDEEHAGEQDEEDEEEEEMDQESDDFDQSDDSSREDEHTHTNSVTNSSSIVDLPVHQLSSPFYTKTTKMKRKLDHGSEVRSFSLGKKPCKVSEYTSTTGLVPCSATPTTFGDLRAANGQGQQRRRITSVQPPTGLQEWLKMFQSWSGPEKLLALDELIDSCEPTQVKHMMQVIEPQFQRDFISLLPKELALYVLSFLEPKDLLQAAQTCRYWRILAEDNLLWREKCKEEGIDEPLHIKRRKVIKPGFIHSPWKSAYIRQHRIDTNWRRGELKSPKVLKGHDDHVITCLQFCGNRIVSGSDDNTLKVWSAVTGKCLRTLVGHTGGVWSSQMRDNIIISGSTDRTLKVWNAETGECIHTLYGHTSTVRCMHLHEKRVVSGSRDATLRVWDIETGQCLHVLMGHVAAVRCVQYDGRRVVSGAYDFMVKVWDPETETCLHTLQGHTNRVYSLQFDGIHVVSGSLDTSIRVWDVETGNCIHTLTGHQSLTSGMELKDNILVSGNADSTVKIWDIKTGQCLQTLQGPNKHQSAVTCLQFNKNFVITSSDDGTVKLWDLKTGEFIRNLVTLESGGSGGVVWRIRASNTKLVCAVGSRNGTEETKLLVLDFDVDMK
The depositor's hits bear a star. This is a sample that favours compounds with a hit; in the whole collection about 3.5% have one here.

SMILES | GPR151 ag | MITF inh | TEAD-YAP inh | FBW7 act
Cc1ccc(-c2c[n+]3c(n2-c2ccc(C)cc2)CCCCC3)cc1 | 4.1 | 14.1 | 85.1* | 0.3
O=C(NC1CC1)c1ccc(-c2nc(NCCCN3CCCC3=O)c3ncn(-c4ccccc4)c3n2)cc1 | 0.3 | 1.3 | 63.7* | -0.1
CCOC(=O)c1[nH]c(C)c(C(=O)c2cc(F)ccc2F)c1C | 0.7 | 3.8 | 44.5* | -0.1
Oc1ccc(/C=N/Nc2nc3ccccc3[nH]2)c(O)c1O | -1.1 | 39.5 | -17.0 | -0.9
CC[C@H](C)NC(=O)CCCc1nnc2n(CCC(C)C)c(=O)c3sccc3n12 | -0.5 | 2.4 | 1.4 | 0.0
Cc1ccc2c(c1)C(=Nc1ccc(I)cc1)C(=O)N2 | -0.8 | 20.9 | -8.5 | 2.1*
CC1=NN(c2nc3ccccc3s2)C(=O)/C1=C(\C)N(C)C | -9.7 | 4.9 | 42.8* | -0.3
Cc1cccc(Nc2cc(N3CCOCC3)c3noc4c3c2C(=O)c2ccccc2-4)c1 | -0.4 | 14.6 | -1.3 | -0.1
O=C(O)Cn1cc(/C=C2\C(=O)NC(=S)N(c3cccc(F)c3)C2=O)c2ccccc21 | -1.2 | 26.2 | 3.1 | -0.1
O=C(CNS(=O)(=O)c1ccc(Br)cc1)Nc1cccc(F)c1 | 0.7 | 11.7 | -0.8 | 0.1
CCOc1c(Cl)cc(C(=O)NC(C)(C)C)cc1Cl | 1.5 | -5.4 | 4.8 | 0.1
CC(=O)N[C@@H](Cc1cccc(C)c1)c1nc2ncc(-c3ccncc3)cc2[nH]1 | -0.8 | -3.8 | 46.0* | -0.2
COc1cccc(C2=CC(c3cccc(F)c3)n3nnnc3N2)c1 (configuration not stated) | -1.3 | -3.0 | 49.5* | -0.1
Cc1cccc(-n2ncc3c(Nc4ccc(C)c(C)c4)ncnc32)c1 | 1.5 | -1.7 | -10.2 | -0.1
Cc1ccc2ccc(C(Nc3ccccn3)c3ccc([N+](=O)[O-])cc3)c(O)c2n1 (configuration not stated) | -1.1 | 12.6 | 28.5 | -0.7
COc1cccc(CNC(=O)c2ccc3nc(-c4ccc(C)cc4)c(-c4ccc(C)cc4)nc3c2)c1 | -0.4 | -5.0 | 3.8 | 0.0
CNC(=O)c1ncccc1Nc1cc(Nc2ccc(C(=O)N(C)C)cn2)ncc1C(F)(F)F | -0.2 | -2.4 | 72.3* | 0.2
COc1ccc2c(c1)CC(C(=O)Nc1ccc(-c3cn[nH]c3)cc1OCCC(C)C)CO2 (configuration not stated) | 0.3 | -3.7 | -5.9 | -0.2
O=C(/C=C/c1ccc2c(c1)OCCO2)c1ccccc1 | -1.1 | -0.9 | -54.6 | 0.0
Cc1ccc(S(=O)(=O)N2CCCCC2CCNC(=O)C(=O)NCc2cccnc2)cc1 (configuration not stated) | -0.5 | 2.2 | 36.3* | 0.6
COc1ccc(N2CCN(Cc3ccsc3)CC2)cc1 | -1.2 | 67.2* | -0.9 | 0.6
Cc1cc(C)n(CCNS(=O)(=O)/C=C/c2ccccc2)n1 | 0.7 | 14.7 | 8.4 | -0.1
N#Cc1c(NC(=O)CCc2ccccc2)sc2c1CCCC2 | -0.1 | 11.9 | 46.6* | 0.2
CN(C)CCNC(=S)NC(=O)C12CC3CC(CC(C3)C1)C2 | -0.1 | 3.8 | -5.0 | -0.2
COC(=O)c1c(NC(=O)/C=C/C(=O)O)sc(C)c1-c1cc(C)ccc1C | -0.4 | 2.1 | 42.0* | -0.2
SMILES | GPR151 ag | MITF inh | TEAD-YAP inh | FBW7 act
CCOc1ccc(NC(=O)C2CC(=O)N(CC)C(=Nc3ccc(Cl)cc3)S2)cc1 (configuration not stated) | -0.6 | 12.6 | 2.9 | 0.0
O=C(COc1ccccc1)NCCCS(=O)(=O)N1CCN(c2ncccn2)CC1 | -1.0 | 8.5 | -5.8 | 0.0
O=C(Nc1cccs1)Nc1ccccc1NC(=O)c1ccccc1F | -0.5 | 10.8 | -39.2 | 0.0
COc1ccc(CNc2ccc3ncc(-c4cccc(CO)c4)n3n2)cc1 | -0.7 | -21.5 | 32.8* | -0.1
COc1ccccc1-c1nnc(NC(=O)c2ccc(C#N)cc2)o1 | -1.1 | 13.8 | 4.5 | 0.1
CCOc1ccccc1C(=O)Nc1ccccc1CC | 2.5 | -7.8 | 2.8 | 0.0
CS/C(=C\[N+](=O)[O-])Nc1ccc(C(C)C)cc1 | -0.5 | -15.9 | 53.5* | 0.1
O=C(Nc1scc2c1c(=O)oc1ccccc12)C1CCCCC1 | -0.5 | 16.2 | -25.3 | 1.1
CN=c1scc(-c2cccs2)n1/N=C/c1ccccc1O | -4.9 | 3.6 | 95.0* | -0.1
CC(Sc1nnc(C(F)(F)F)n1N)C(=O)NC(c1ccccc1)c1ccccc1 (configuration not stated) | -1.5 | -2.5 | 33.2* | -0.1
CC(=O)N1CC(C)Sc2cc(S(=O)(=O)N3CCN(Cc4ccccc4)CC3)ccc21 (configuration not stated) | -0.4 | 13.7 | 48.7* | 0.1
CCCNC(=O)c1cc(NCc2ccc3c(c2)OCO3)nc2ccccc12 | -0.1 | -3.6 | -1.4 | -0.1
CCOC(=O)c1[nH]c(C)c(CN(C(C)=O)c2ccc(OCC)cc2)c1C | 2.2 | -1.4 | 52.4* | 0.1
O=C(N/N=C\c1c(O)ccc2ccccc12)c1ccccc1O | 1.3 | 31.8 | 80.8* | -0.1
CC(NNC(=O)c1ccc([N+](=O)[O-])cc1)C(=O)NNC(=O)c1ccc([N+](=O)[O-])cc1 (configuration not stated) | -0.9 | 10.7 | 5.4 | 0.2
Cc1cc(/C=C(/C#N)c2nc3ccccc3[nH]2)c(C)n1-c1cccnc1 | 3.2 | 2.6 | 59.4* | -0.2
CCCN(C(=O)c1ccccc1)c1c(C)n(C)n(-c2ccccc2)c1=O | -1.1 | -18.6 | -15.0 | -0.1
Cc1oc2c(cc(NS(=O)(=O)c3cccc([N+](=O)[O-])c3)c3ccccc32)c1C(=O)OC(C)C | 0.4 | 13.4 | 4.7 | -0.1
CC(C)N(CCNc1nc(N2CCOCC2)nc2c1ncn2-c1ccsc1)C(C)C | 0.4 | 1.7 | 55.3* | 0.0
Oc1c(C(Nc2ccc(Cl)cc2)c2ccccn2)ccc2cccnc12 (configuration not stated) | -0.2 | 68.7* | 15.9 | -1.7
Cc1ccccc1NC(=O)c1sc(NC(=O)/C=C/c2ccccc2)nc1C | 1.7 | 1.0 | 49.2* | 0.1
COc1ccc(OCCOCCN2CCN(C)CC2)cc1 | -0.8 | 12.3 | 4.4 | -0.1
Cc1cccc(-n2cc(-c3cc4ccccc4oc3=O)[nH]c2=S)c1 | -1.2 | 6.3 | 80.7* | 0.1
Cc1cc(C)nc(NS(=O)(=O)c2ccc(Nc3nc(-c4cccs4)cs3)cc2)n1 | 0.0 | -12.8 | -7.2 | 0.0
CCN1CCN(CC(=O)c2cc(C)n(-c3ccc(F)cc3)c2C)CC1 | 1.0 | 79.5* | -6.2 | -0.1
SMILES | GPR151 ag | MITF inh | TEAD-YAP inh | FBW7 act
CCCCNc1ncnc2scc(-c3ccccc3)c12 | 3.2 | 19.1 | 56.2* | 0.8
Cc1ccc(CNC(=O)CCc2nnc(C3(c4ccc(Cl)cc4)CCC3)o2)s1 | 0.5 | 4.7 | -4.3 | 0.0
O=C(CN1CCCC1)N/N=C/c1c(O)ccc2ccccc12 | 0.0 | 58.2* | 87.5* | -1.8
COc1ccc(/C(C)=N/NC(=O)c2ccccc2[N+](=O)[O-])c(OC)c1 | 0.8 | 3.3 | 12.1 | 0.0
O=c1[nH]c(N2CCOCC2)nc2c1CCN(Cc1ccccc1F)C2 | -1.3 | -2.2 | -3.0 | 0.0
CCN(CC(=O)NCCC1=CCCCC1)S(=O)(=O)c1ccc(Br)cc1 | -0.4 | 8.8 | 7.3 | 0.2
Cc1cccc(NS(=O)(=O)c2cc(Br)cc3c2N(C(=O)C2CC2)CC3)c1 | 1.4 | 0.2 | 70.9* | 0.0
O=C1N=C(N2CCCC2)S/C1=C/c1ccc(O)cc1 | 0.4 | 2.9 | 12.9 | -0.1
Cc1nc(C)c(-c2csc(Nc3ccc(F)cc3)n2)s1 | -0.6 | 8.1 | -42.9 | 0.4
